# Screens as filed in PubChem.
# Sampled rows, rich in hits. Any-hit rate of the full collection: about 20%.
# HCMV antiviral = inhibitors of human cytomegalovirus | HFF cells, HCMV-luciferase reporter, 72 h; stronger effect = lower value | activity change, negative = inhibition, % at 57.5 µM | 410,000 compounds, 4.5% hits | AID 1259415; in the data active = activity change below about -60%; inconclusive = no clear call, values can overlap the other calls; inactive = above about -39%; also: % is scaled to controls: 0 for no effect and ±100 for the full control effect
#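 HFF cells seeded 16 h at 37C, treated with compounds, infected with luciferase-reporter HCMV at MOI 1 PFU/cell; luciferase read at 72 h post infection, normalized to buffer-only and Salinomycin controls.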
# Shiga inhibitor = inhibitors of Shiga toxin in Vero cells | Vero cells, Shiga toxin protein synthesis inhibition reporter | inhibition, % at 38.7 µM | 290,000 compounds, 9.2% hits; in the data active = inhibition mostly above about 28%, no sharp cut-off; inactive = mostly below about 43%; also: 0% is about no effect
# Cycloheximide cs = counter-screen for Shiga toxin inhibitors: cycloheximide protein synthesis inhibition; cell reporter, cycloheximide protein synthesis inhibition counterscreen; max response, %; 300,000 compounds, 12% hits; in the data active = max response mostly above about 13%, no sharp cut-off; inactive = mostly below about 14%; also: read at 38.3 µM for the half of the compounds with a filed dose; 0% is about no effect
# Pf growth 48h = P. falciparum growth inhibition at 48 hours (one generation). P. falciparum luciferase growth in erythrocytes, 48 h. Potency, µM (titrated, usually from 28.7 µM), without a hit: top-dose activity change, negative = inhibition, actives largely listed as inhibitors. 310,000 compounds, 5.9% hits; also: potency is read from the fitted curve at half-maximal effect; % is scaled to controls: 0 for no effect and ±100 for the full control effect
#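 Luminescence readout; reporter = integrated firefly luciferase in P. falciparum. RBC culture at 2% hematocrit, 0.1% parasitemia final, 37 C/5% CO2; decreased signal taken as growth inhibition.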
# Pf growth 96h = inhibits malaria parasite growth, 96 h | 320,000 compounds, 6.9% hits | Potency, µM (highest dose often 28.7 µM), for the others: at the top dose activity change, negative = inhibition, most hits filed as inhibitors | P. falciparum luciferase reporter growth, 96 h | AID 504834; also: potency is read from the fitted curve at half-maximal effect; % is scaled to controls: 0 for no effect and ±100 for the full control effect
#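 Delayed-death screen, second-generation endpoint: infected erythrocytes, 2% hematocrit, 0.05% parasitemia final; 96 hours at 37 C, 5% CO2; luciferase detection reagent; luminescence decrease equals reduced growth.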
# * hit, by the source's call; ? = inconclusive; . = no result shown. Unless noted, calls follow the shape of the dose curve; as a rule, active = well fitted inhibition curve with a large enough effect; inconclusive = small, poorly fitted or top-dose-only effect, or another doubt; inactive = no such curve, though single readings can be large or run the other way.
SMILES,HCMV antiviral,Shiga inhibitor,Cycloheximide cs,Pf growth 48h,Pf growth 96h
CN(C)/C=C1\C(=O)N(c2ccc([N+](=O)[O-])cc2)N=C1c1ccccc1,108,93*,32*,-22%,-39%
CN(Cc1ccccc1)c1ncnc2sccc12,0,5,-1,11%,-1%
CCN1C(=NCc2cc(OC)c(OC)c(OC)c2)N[C@@H](c2cccc(C(F)(F)F)c2)C(C(=O)OC)=C1C,0,-12,1,?,2.6µM*
Cc1nn(-c2ccccc2)c(C)c1/C=N/N1CCN(c2ccccn2)CC1,-26,12,4,0%,?
O=C1c2ccccc2C(=O)N1CCOCCN1C(=O)c2ccccc2C1=O,-35,12,-4,19%,.
CCOc1c(C(N)=O)cc([N+](=O)[O-])cc1[N+](=O)[O-],25,-6,-2,-7%,26%
O=C1C2C3c4ccccc4C(c4ccccc43)C2C(=O)N1Cc1ccco1 (centres undefined),-19,-4,-3,-12%,12%
COc1cc(/C=N/Nc2nc(C)cc(C)n2)ccc1OC(=O)c1ccco1,-17,-7,8,2%,?
O=C(CCN1CCCC1Cc1ccccc1)c1ccc2c(c1)OCCO2 (centres undefined),19,43,13,6%,?
Cc1cc(C)cc(-n2ncc3c2CCCC3NC(=O)c2cc(C)n(C)n2)c1 (centres undefined),-36,36*,22*,-20%,2%
COc1ccccc1N(CC(=O)Nc1cccnc1)S(C)(=O)=O,11,12,0,-5%,-1%
O=C(CN1C(=O)C(=O)c2ccccc21)NCCc1ccccc1,102,-10,-4,32%,?
S=C1NC2=C(CCC/C2=C\c2ccccc2)C(c2ccccc2)N1 (centres undefined),?,-2,-1,-22%,?
COCCCNC(=S)NNC(=S)Nc1ccc(F)cc1F,-10,54*,44*,.,3%
COc1ccccc1NC(=O)Nc1ccc2c(c1)CCC2,60,65*,53*,52%,-2%
O=C(O)C1CC=CCC1C(=O)Nc1ccc(S(=O)(=O)N2CCCc3ccccc32)cc1 (centres undefined),-76*,-3,-1,-1%,10µM*
CCN1C(=O)/C(=C/c2nc3ccccc3c(=O)n2-c2ccccc2)c2ccccc21,-102*,-8,0,?,49%
C=CCN=C1NN=C(c2ccc3c(c2)OCCO3)CS1,-33,41*,21*,44%,8%
CC(C)c1onc(C(=O)Nc2ccc3c(c2)OCO3)c1[N+](=O)[O-],.,52*,33*,8%,39%
CCN(CC)CCNC(=O)c1ccc(NC(=O)/C=C/c2cc(OC)c(OC)c(OC)c2)cc1,-1,-6,-2,5.2µM*,?
COc1ccc(OC)c(-c2noc(CSc3nnc(Cc4ccccc4)n3-c3cccc(C)c3)n2)c1,-7,.,.,.,.
O=c1c2sccc2n(Cc2cc(=O)n3ccccc3n2)c(=O)n1-c1ccccc1,-5,-5,1,0%,4.7µM*
COc1ccc(NC(=O)/C=C/c2ccc(S(=O)(=O)N3CCOCC3)cc2)cc1,-19,.,.,-11%,-28%
Cc1cc(Cl)c(S(N)(=O)=O)cc1OCC(=O)NC1CCCCC1,-14,-14,1,41%,-18%
Cc1nccn1S(=O)(=O)c1ccc(Br)cc1Br,4,-1,-3,1.9µM*,13µM*
SMILES,HCMV antiviral,Shiga inhibitor,Cycloheximide cs,Pf growth 48h,Pf growth 96h
Cc1cc(=O)[nH]c2c(C)cc(S(=O)(=O)Nc3ccc(O)cc3)cc12,44,-22,1,35%,?
COc1cccc(NC(=O)CSC(N)=O)c1,-19,36*,18,?,-30%
CCOc1ccc(NC(=O)CC2C(=O)N(c3cccc(C)c3)C(=O)N2CCC2=CCCCC2)cc1 (centres undefined),1,.,.,.,.
CCc1cccc2c(C#N)cn(CC(=O)NCc3ccco3)c12,-23,15,1,10µM*,.
Cc1ccccc1NC(=O)CC(C)S(=O)(=O)c1ccc2c(c1)NC(=O)CO2 (centres undefined),-31,-2,-2,-17%,26%
CCCc1nnc(NC(=O)Cn2c(=O)oc3cc(Br)ccc32)s1,27,-3,-4,.,-27%
O=C(COC(=O)c1cccc(OC(F)F)c1)NCC1CCCO1 (centres undefined),19,.,.,.,.
CCCCNC(=O)c1ccc2c(c1)NC(=O)C(CS(=O)(=O)Cc1ccc(F)cc1Cl)N2 (centres undefined),-13,.,.,.,.
CN(C)CC#CCC(O)(c1ccccc1)c1ccccc1,2,-16,-2,-17%,-26%
CC(O)C(O)C(O)C(O)/C=N/NC(=O)c1ccccc1 (centres undefined),-33,86*,38*,?,?
O=C1c2ccc3c4c(ccc(c24)C(=O)N1CCCCO)C(=O)N(CCCCO)C3=O,-100*,72*,34*,0.74µM*,-4%
Cc1ccc(/C=C(\C#N)C(=O)NC(C)C)o1,?,12,8,0%,22%
O=C(N/N=C/c1c(O)n(CCc2ccccc2)c(=O)[nH]c1=O)c1ccccc1,14,31*,30*,92%,63%
Cc1ccc2nc(NC3=NCN(Cc4ccccc4)CN3)nc(C)c2c1,.,-18,1,?,23%
Nc1ccc(C(=O)N/N=C/c2ccccc2)cc1,136,108*,41*,112%,39%
C[C@@H]1COC(=O)[C@H](CC(=O)OC(C)(C)C)C/C=C\C[C@@H](CC(=O)N(CCO)Cc2ccccc2)C(=O)N1,7,.,.,.,.
CCCOc1ccc(NC(=O)CC2C(=O)N(CC)C(=S)N2CCCN2CCN(Cc3ccccc3)CC2)cc1 (centres undefined),-84*,-14,-7,?,4.1µM*
COc1ccccc1N1CCN(C(=O)c2ccccc2NC(=O)C2CCCCC2C(=O)O)CC1 (centres undefined),-5,11,5,15%,7.4µM*
CC1CCCCC1NC(=O)c1cncc(Br)c1 (centres undefined),-30,-5,2,.,-14%
CCc1nc(SCc2cc(=O)c3cc(C)ccc3[nH]2)n[nH]1,-10,.,.,.,.
COCCn1c(C)cc(C2=NNC(=Nc3ccccc3F)SC2)c1C,-73*,104*,95*,.,3.7µM*
CCOC(=O)c1cccnc1SCC(=O)Nc1ccc(C)cc1,46,48,22*,89%,-2%
COc1cccc(N2CCN(c3cnc4ccccc4n3)CC2)c1,-21,94*,36*,185%,190%
COc1ccc(C(=O)Nc2cccc(-c3nc4ncccc4o3)c2C)cc1OC,-24,-6,-6,1%,3.7µM*
COc1ccc(/C=C/C(=O)Nc2nc3n(n2)C(c2ccccc2)C=C(c2ccc(Cl)cc2)N3)cc1 (centres undefined),-8,.,.,.,.
COc1ccc(CC(=O)NNC(=O)c2nn(Cc3ccccc3)c(=O)c3ccccc23)cc1OC,-32,8,5,3.3µM*,?
CN(C)c1ccc(CNCCC(Cc2ccccc2)c2ccco2)cc1 (centres undefined),?,1,-8,?,9.3µM*
Cn1cc(-c2ccc3c(c2)N(CC2CCCCC2)C(=O)COC3)cn1,20,.,.,.,.
COC(=O)c1sccc1NC(=S)Nc1cc(C)cc(C)c1,-10,-4,-3,18%,10µM*
COc1ccc(-n2cnnc2SCC(=O)c2cc(C)n(Cc3cccs3)c2C)cc1,-11,-1,-4,-24%,-3%
